Consider 24 molecules from PubChem BioAssay AID371 (SRMLSC, 2006).

The structures appear in SMILES notation. Values joined by “and” are separate entries in the source; they are usually repeats but may differ in a detail not shown here. Equal values may be shown once. Out of some 3,300 compounds screened, about 280 (8.5%) were called active. Shown is part of a subset that was picked to be rich in actives. A number with no mark means an inactive call.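 Rule for the calls: active = mean growth inhibition over the two runs of 50% or more; inactive = mean growth inhibition under 50%.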

This assay is described as follows: A549 NSCLC cell proliferation inhibitors – ATP luminescence, human non-small cell lung line, primary screen (AID 371).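 Note: compound exposure lasted 72 h before the ATP read; 0% = untreated cell signal and 100% = no luminescence left.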 Particulars: at 10 µM, hits give high values.
On to `COc1ccc2c(c1)C1(C)CC(C)(C)N2C(=O)N1c1ccccc1` (centres undefined), for which the growth inhibition is 38.5%.

`O=C(Oc1oc(-c2ccco2)nc1C=Nc1ccccc1)c1ccco1`: the growth inhibition was 35.2%.

As for `O=C(O)C1[C@H]2C(=O)N(Cc3cccs3)C[C@]23C=C[C@H]1O3` (some centres undefined), the growth inhibition is 4.5%.

Take `Cc1nnc(SCC(=O)N2CCOCC2)c2ccccc12`: the growth inhibition is -4.15%.

In the case of `CCC(C)Nc1nc(OC)nc(N(C)C#N)n1` (centres undefined), the growth inhibition is -4.98%.

For `Cc1ccccc1OCC(O)Cn1c(N2CCN(c3ccccc3)CC2)nc2c1c(=O)[nH]c(=O)n2C` (centres undefined), the growth inhibition is 3.03%.

With `Cc1nnc(SCC(=O)N2CCC(C(N)=O)CC2)s1`, the growth inhibition is -21.6%.

For `CCOC(=O)C(C)Oc1nc(Oc2ccccc2)nc(N(C)C)n1` (centres undefined), the growth inhibition is 6.36%.

Turning to `CC1(C)Cc2c(c(N3CCCCC3)[nH]c(=S)c2C#N)CS1`, the growth inhibition is 4.02%.

As to `CCOc1ccc2nc(SCC(=O)Nc3ncccn3)[nH]c2c1`, the growth inhibition was -4.07%.

With `CNS(=O)(=O)c1cccc2nsnc12`, the growth inhibition was -11.4%.

As to `Cc1cccc(CN2CCN(C(c3ccccc3)c3ccc(Cl)cc3)CC2)c1` (centres undefined), the growth inhibition is 3.35%.

Take `COc1cc(C2Nc3cccc4cccc(c34)N2)cc(OC)c1OC(C)=O`: the growth inhibition is 68.5% (active).

For the molecule `CCCCOc1cc(C(=O)NCCN(CC)CC)c2ccccc2n1`, the growth inhibition was 81.4% (active) and 70.4% (active).

Consider `CN=c1sc2ccccc2n1CC(O)COCc1ccco1` (centres undefined), for which the growth inhibition was -6.68%.

Consider `N#Cc1ccc(-c2ccc(OCC(O)Cn3nnc4ccccc43)cc2)cc1` (centres undefined), for which the growth inhibition is 57.7% (active).

Consider `O=C1OC2CCC1(c1ccccc1)C2` (centres undefined), for which the growth inhibition is -2.09%.

For `CCOC(=O)c1[nH]c2ccc(Br)cc2c1NC(=O)CCN1CCC(C(=O)OCC)CC1`, the growth inhibition was 41.5%.

Regarding `Cc1cc2c(c(=O)o1)C(Cc1ccccc1)C(C#N)=C(N)O2` (centres undefined), the growth inhibition was -0.57%.

For `CCc1nc2n[nH]c(N)c2c2c1CSC(C)(C)C2`, the growth inhibition was 12.5%.

For `Cc1ccc(S(=O)(=O)/C(C#N)=C/c2c(N3CCN(C)CC3)nc3c(C)cccn3c2=O)cc1`, the growth inhibition is -1.01%.

For `CSc1nc(Oc2ccc(=O)[nH]n2)nc(N(C)C)n1`, the growth inhibition is 2.49%.

In the case of `COc1ccc(C(=O)Cn2c(N3CCCCC3)nc3c2c(=O)n(C)c(=O)n3C)cc1OC`, the growth inhibition was 8.72%.

`Cc1ccc2[nH]c3c(NCCN4CCOCC4)ncnc3c2c1`: the growth inhibition was 18%.
